# Compounds with a hit are over-represented: about 9.3% of the library has one in this group of screens.
# NPC1 promoter act: activates the NPC1 promoter; Huh7 NPC1 promoter luciferase reporter, 24 h; Potency, µM (titrated, usually from 9.22 µM), most hits filed as activators; 320,000 compounds, 2.4% hits; AID 485313; also: nearly all actives have a fitted effect of over 60% in size
#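 Luciferase expression driven by the NPC1 promoter was measured in stably transfected Huh7 cells after a 24 h compound incubation, using a luciferase reagent and a luminescence read.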
# SMN2 splice enh: enhancers of SMN2 splice variant expression; HEK293 SMN2-luciferase splicing reporter, luminescence, 30-36 h; Potency, µM (series often up to 46.1 µM), actives largely listed as activators; 210,000 compounds, 2.8% hits; AID 1458; also: nearly all actives have a fitted effect of over 55% in size
#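 qHTS luciferase splicing reporter: luminescence rises when SMN2 exon 7 is included in transfected HEK293 cells. Compound exposure lasted 30-36 h at 37C, with 4.5 mM final sodium butyrate as control, followed by a ONE-Glo read.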
# FLuc counter: firefly luciferase modulation, counter-screen for miR-21 project; AID 588342; Potency, µM (series often up to 57.5 µM), hits mostly inhibitors; purified FLuc, Km substrates, luminescence inhibition; 360,000 compounds, 6.9% hits; also: nearly all actives have a fitted effect of over 55% in size
# Target sequence (P08659 whole entry, looked up): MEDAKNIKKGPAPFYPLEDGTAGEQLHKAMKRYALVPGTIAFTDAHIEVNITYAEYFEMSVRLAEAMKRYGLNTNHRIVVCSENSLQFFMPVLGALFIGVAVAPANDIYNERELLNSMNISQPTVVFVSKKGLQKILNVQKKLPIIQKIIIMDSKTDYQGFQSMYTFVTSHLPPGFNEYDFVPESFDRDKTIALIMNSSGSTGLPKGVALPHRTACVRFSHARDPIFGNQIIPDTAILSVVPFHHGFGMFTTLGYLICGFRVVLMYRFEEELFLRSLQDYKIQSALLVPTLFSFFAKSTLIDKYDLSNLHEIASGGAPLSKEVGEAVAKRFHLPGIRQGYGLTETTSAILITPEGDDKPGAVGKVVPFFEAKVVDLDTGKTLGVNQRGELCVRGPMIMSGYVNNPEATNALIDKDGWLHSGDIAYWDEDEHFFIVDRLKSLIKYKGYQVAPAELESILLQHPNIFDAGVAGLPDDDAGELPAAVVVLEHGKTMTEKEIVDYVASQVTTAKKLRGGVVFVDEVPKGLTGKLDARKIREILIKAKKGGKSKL
#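 Purified P. pyralis luciferase, 10 nM final, with Km-level 10 uM D-luciferin and 10 uM ATP in 50 mM Tris acetate pH 7.5, 10 mM Mg acetate, 0.01% Tween-20, 0.05% BSA; 6-point qHTS titration about 60 µM downward; luminescence read.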
# Rab9 prom act: Rab9 promoter activation; Huh7 Rab9 promoter-luciferase reporter, luminescence, 24 h; 320,000 compounds, 2.8% hits; Potency, µM (doses to about 9.22 µM), most hits filed as activators; also: nearly all actives have a fitted effect of over 60% in size
#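 Luminescence from Amplite-detected luciferase (10 minutes, ambient) reports Rab9 promoter activation. Before that, stable Rab9-luciferase Huh7 cells (1500/well, reduced-serum OP-MEM I plus 10% FBS) were exposed to compound for 24 hours at 37C.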
# ELG1 repair inh: inhibitors of ELG1-dependent DNA repair in HEK293T cells | HEK293T ELG1-luciferase reporter, luminescence, 16 h; DNA damage induced by 5-fluorouridine | Potency, µM (titrated, usually from 46.1 µM), actives largely listed as inhibitors | 330,000 compounds, 2.3% hits | AID 504467; also: nearly all actives have a fitted effect of over 55% in size
#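 Overnight (16 hr) co-exposure of 2,000 cells/well to 5-fluorouridine and compound at 37 °C preceded detection. Luciferase was quantified via ONE-Glo luminescence; loss of signal denotes inhibition.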
# ELG1 genotoxic: genotoxicity induction in ELG1-luciferase HEK293T cells | HEK293T ELG1-luciferase reporter, luminescence, 16 h | Potency, µM (series often up to 46 µM), hits mostly activators | 330,000 compounds, 1.3% hits; also: nearly all actives have a fitted effect of over 60% in size
#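 Genotoxicity was scored as increased ELG1-luciferase reporter signal, measured by ONE-Glo luminescence (30 min, room temperature). Compound or vehicle exposure of the HEK293T reporter cells lasted 16 hr at 37°C.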
# Numbers stand for hits; 0 = inactive; ? = inconclusive; - = no result shown; [ ] = remark or other dose. Calls follow the shape of the dose curve; as a rule, active = well fitted curve in the direction sought with a large enough effect; inconclusive = small, poorly fitted or top-dose-only effect, or another doubt; inactive = no such curve, though single readings can be large; an effect the other way counts as inactive or inconclusive.
SMILES,NPC1 promoter act,SMN2 splice enh,FLuc counter,Rab9 prom act,ELG1 repair inh,ELG1 genotoxic
CCOC(=O)C1CCN(c2nc(C)cc(C)c2C#N)CC1,0,0,0,0,0,0
COC(=O)Cc1csc(Nc2ccc(F)c(Cl)c2)n1,0,0,0,0,0,0
Cc1cccc(NC(=S)Nc2ccccn2)c1,0,-,?,?,?,0
CCOc1ccc(NC(=O)Nc2cc(C)ccc2F)cc1,3.2µM,16µM,2.4µM,1.1µM,?,5.6µM
COc1ccc(C(=O)NC(=S)Nc2nc(C)cc(C)n2)cc1Br,?,-,15µM,?,0,0
NS(=O)(=O)c1cc(C(=O)OCC(=O)c2ccc3c(c2)OCCO3)ccc1Cl,2.8µM,0,0.21µM,2.8µM,0,?
Cn1nnnc1SCc1ccc(C(=O)Nc2ccc(Br)cc2)cc1,?,0,6µM,?,?,?
Cc1ccc(NC(=O)Cc2c[nH]c3ccccc23)cc1S(=O)(=O)N1CCCCCC1,0,0[1.84 µM],0,0,21µM,0
COc1ccc(S(=O)(=O)NNC(=O)C2CC(c3cccnc3)=NO2)cc1 (stereo unspecified),0,0,0,0,0,0
Cc1cc(CNC(=O)c2cccc(OC3CCN(S(=O)(=O)N(C)C)CC3)c2)on1,3.55µM,-,15.1µM,?,?,0
CCCCCC1(C)NC(=S)N(c2ccccc2)N1 (stereo unspecified),0,0,0,0,7.3µM,0
O=C(NNC(=O)c1ccc(-c2ccccc2)cc1)Nc1ccccc1F,0,-,0,0,0,0
COc1cc(/C=N/NC(=O)c2ccc3c(c2)OCCO3)cc(Br)c1O,0,-,10.7µM,0,?,0
Clc1ccccc1OCc1nnc(-c2ccccc2Br)o1,3.55µM,?,12µM,?,?,?
Cc1cccc(NC(=O)CN2C(=O)C3(SCC(=O)N3c3ccccc3)c3ccccc32)c1 (stereo unspecified),-,-,0,-,-,-
COc1ccc(CNS(=O)(=O)CCNC(=O)c2cccc(OC)c2)cc1,0,-,0,0,0,0
O=C(CN1CCN(S(=O)(=O)c2ccccc2)CC1)NCc1ccccc1,0,-,0,0,0,0
COc1ccc(C)c2sc(N3CCN(C(=O)c4ccco4)CC3)nc12,-,-,0,-,-,-
O=C(c1ccco1)n1nc(-c2ccccc2)nc1NCc1ccco1,0,?,0,0,?,0
O=C1CC(C(=O)NC2CCCCC2)C2(CCCCC2)O1 (stereo unspecified),0,-,0,0,0,0
COc1ccc(N2C(=O)CCC2(C#N)c2ccc(Br)cc2)cc1 (stereo unspecified),0,0,0,0,0,0
O=C(c1ccco1)N1CCN(C(c2ccccc2)c2nnnn2Cc2cccs2)CC1 (stereo unspecified),0,0,0,0,0,0
Cc1ccc(/C=c2\sc3nc(-c4cccnc4)nn3c2=O)cc1,0,0,4.8µM,0,0,0
COC(=O)C(NC(=O)CCc1c(C)nc2cc(-c3cccc(F)c3)nn2c1C)C(C)C (stereo unspecified),-,0,0,-,-,-
COc1ccc(N2CCN(C(=O)COC(=O)c3c(-c4ccccc4)noc3C)CC2)cc1,0,-,-,0,?,0
SMILES,NPC1 promoter act,SMN2 splice enh,FLuc counter,Rab9 prom act,ELG1 repair inh,ELG1 genotoxic
COC(=O)c1ccccc1NC(=O)c1ccc(-c2cccc(Cl)c2)o1,?,10µM,0,0,?,?
O=C(Nc1ccc(F)c(F)c1)c1ccc(F)c(S(=O)(=O)N2CCC3(CC2)OCCO3)c1,0,0,0,0,7.3µM,0
CCOc1ccc(/C=N/NC(=S)Nc2c(C)cccc2C)cc1,0,0,0,0,18.4µM,0
CCC1Oc2ccc(C)cc2N(CC(=O)N(Cc2ccc3c(c2)OCO3)CC2CCCO2)C1=O (stereo unspecified),0,0,0[2.3 µM],0,?,0
Cc1ccc(-c2cc(NC(=O)c3ccccc3[N+](=O)[O-])n[nH]2)cc1,0,-,?,0,0,0
COc1cccc(NS(=O)(=O)c2ccc3[nH]cc(C(=O)NCCC(C)C)c(=O)c3c2)c1,0,0,0,0,18.4µM,0
COc1ccccc1NC(=O)c1cc(S(=O)(=O)N(C)C2CCCCC2)ccc1F,-,-,0,-,-,-
N#C/C(=N\Nc1ccc([N+](=O)[O-])cc1)C(N)=S,0,-,17µM,0,?,0
Cc1ccc(COc2ccc3c(c2)OCO3)cc1,2.2µM,-,1.2µM,4µM,?,?

# Assay outcomes as filed in PubChem.
